# Assay results reported in the supplement of paper PMC12282887.
# ± gives the standard deviation of the averaged measurements.
# Test system: E. coli BW25113 marRABp lux reporter
# Experiment: promoter activity interaction Z-score (Lux/OD deviation from empty-vector control); higher = stronger promoter induction by the compound
# Description: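 E. coli BW25113 (wild type or ΔmarA/ΔsoxS/Δrob) carrying pTU175 luxCDABE promoter reporters was grown in LB in 384-well plates at 37°C with each of 94 compounds at 4 two-fold concentrations, in biological duplicates. Luminescence and OD600 were read every 30 min for 12 h and integrated as AUC over 8 h (0-8 h WT, 1-9 h mutants). Lux AUC was divided by OD AUC; the interaction score is the residual of a Huber robust fit of each promoter against the empty-vector control, then Z-transformed per promoter.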
smiles,measurement,setting,value
C/C=C/C/C=C/CCC(=O)[C@H]1O[C@H]1C(N)=O [Cerulenin],promoter activity interaction Z-score,"1.3 µg/ml, genetic background: wild type",-0.429 ± 0.45
same,promoter activity interaction Z-score,"1.3 µg/ml, genetic background: ΔmarA",-0.469 ± 0.27
same,promoter activity interaction Z-score,"1.3 µg/ml, genetic background: Δrob",-0.456 ± 0.13
same,promoter activity interaction Z-score,"1.3 µg/ml, genetic background: ΔsoxS",-0.416 ± 0.089
same,promoter activity interaction Z-score,"2.5 µg/ml, genetic background: wild type",-0.654 ± 0.29
same,promoter activity interaction Z-score,"2.5 µg/ml, genetic background: ΔmarA",-0.403 ± 0.076
same,promoter activity interaction Z-score,"2.5 µg/ml, genetic background: Δrob",-0.662 ± 0.091
same,promoter activity interaction Z-score,"2.5 µg/ml, genetic background: ΔsoxS",-0.444 ± 0.12
same,promoter activity interaction Z-score,"5 µg/ml, genetic background: wild type",-0.892 ± 0.19
same,promoter activity interaction Z-score,"5 µg/ml, genetic background: ΔmarA",-0.779 ± 0.41
same,promoter activity interaction Z-score,"5 µg/ml, genetic background: Δrob",-0.818 ± 0.011
same,promoter activity interaction Z-score,"5 µg/ml, genetic background: ΔsoxS",-0.796 ± 0.034
same,promoter activity interaction Z-score,"10 µg/ml, genetic background: wild type",-0.948 ± 0.37
same,promoter activity interaction Z-score,"10 µg/ml, genetic background: ΔmarA",-0.377 ± 0.77
same,promoter activity interaction Z-score,"10 µg/ml, genetic background: Δrob",-1.01 ± 0.028
same,promoter activity interaction Z-score,"10 µg/ml, genetic background: ΔsoxS",-0.994 ± 0.11
O=C(O)CN(CCN(CC(=O)O)CC(=O)O)CC(=O)O,promoter activity interaction Z-score,"18.3 µg/ml, genetic background: wild type",-0.176 ± 0.11
same,promoter activity interaction Z-score,"18.3 µg/ml, genetic background: ΔmarA",-0.48 ± 0.29
same,promoter activity interaction Z-score,"18.3 µg/ml, genetic background: Δrob",-0.224 ± 0.07
same,promoter activity interaction Z-score,"18.3 µg/ml, genetic background: ΔsoxS",-0.191 ± 0.04
same,promoter activity interaction Z-score,"36.5 µg/ml, genetic background: wild type",-0.238 ± 0.25
same,promoter activity interaction Z-score,"36.5 µg/ml, genetic background: ΔmarA",-0.327 ± 0.086
same,promoter activity interaction Z-score,"36.5 µg/ml, genetic background: Δrob",-0.221 ± 0.16
same,promoter activity interaction Z-score,"36.5 µg/ml, genetic background: ΔsoxS",-0.276 ± 0.012
same,promoter activity interaction Z-score,"73.1 µg/ml, genetic background: wild type",-0.3324 ± 0.002
same,promoter activity interaction Z-score,"73.1 µg/ml, genetic background: ΔmarA",-0.545 ± 0.11
same,promoter activity interaction Z-score,"73.1 µg/ml, genetic background: Δrob",-0.378 ± 0.066
same,promoter activity interaction Z-score,"73.1 µg/ml, genetic background: ΔsoxS",-0.175 ± 0.04
same,promoter activity interaction Z-score,"146.1 µg/ml, genetic background: wild type",0.543 ± 0.16
same,promoter activity interaction Z-score,"146.1 µg/ml, genetic background: ΔmarA",1.07 ± 0.021
same,promoter activity interaction Z-score,"146.1 µg/ml, genetic background: Δrob",1.66 ± 0.58
O=c1[nH]c(=O)c2[nH]c(O)nc2[nH]1 [Sodium urate],promoter activity interaction Z-score,"28.4 µg/ml, genetic background: wild type",-0.098 ± 0.014
same,promoter activity interaction Z-score,"28.4 µg/ml, genetic background: ΔmarA",-0.367 ± 0.46
same,promoter activity interaction Z-score,"28.4 µg/ml, genetic background: Δrob",-0.0815 ± 0.3
same,promoter activity interaction Z-score,"28.4 µg/ml, genetic background: ΔsoxS",-0.136 ± 0.38
same,promoter activity interaction Z-score,"56.8 µg/ml, genetic background: wild type",-0.215 ± 0.019
same,promoter activity interaction Z-score,"56.8 µg/ml, genetic background: ΔmarA",-0.183 ± 0.45
same,promoter activity interaction Z-score,"56.8 µg/ml, genetic background: Δrob",-0.209 ± 0.11
same,promoter activity interaction Z-score,"56.8 µg/ml, genetic background: ΔsoxS",-0.198 ± 0.26
same,promoter activity interaction Z-score,"113.7 µg/ml, genetic background: wild type",0.0146 ± 0.11
same,promoter activity interaction Z-score,"113.7 µg/ml, genetic background: ΔmarA",-0.285 ± 0.48
same,promoter activity interaction Z-score,"113.7 µg/ml, genetic background: Δrob",-0.227 ± 0.062
same,promoter activity interaction Z-score,"113.7 µg/ml, genetic background: ΔsoxS",-0.19 ± 0.33
same,promoter activity interaction Z-score,"227.3 µg/ml, genetic background: wild type",-0.107 ± 0.15
same,promoter activity interaction Z-score,"227.3 µg/ml, genetic background: ΔmarA",0.16 ± 0.43
same,promoter activity interaction Z-score,"227.3 µg/ml, genetic background: Δrob",-0.0974 ± 0.043
same,promoter activity interaction Z-score,"227.3 µg/ml, genetic background: ΔsoxS",-0.0308 ± 0.28
